# This is one part of a sample in which the strongest signals are shown more often than they occur.
# B1: RetS (Pseudomonas aeruginosa), Q9HUV7 (protein)
# chain: MVRLRIAIGLLVSFLLLLLGPMSPAVADDAGVSSVPLQTTATTPSANQNWRLLRDESAQLRIADVLQRKEQFRPLAKRSFIFPASPQAVWLQVQLPAQKVPSWLWIFAPRVQYLDYYLVQDGQLVRDQHTGESRPFQERPLPSRSYLFSLPVDGKPMTLYVRMTSNHPLMAWFDQIDEAGLVGLEKPAYAFGMLLGGMLLLLMYNLIRFAYSRSASSLWLAAVHAALAVCAAANLGLVAFWLPGLKFNQSLTADLGALGAAVSLLWFACSFFRGTAESRLNRLLQGEALLILAVGAIIAFTQQLWFSWLIYLLVILSSLSVPLIAAWHWYRGYQPARLIVAGMIVFNAGFMVFLPVLFGTKQLDPGWLVLGVFSFATLAGLVLSVSLTERQRLIQQLNLQQRTSEAAHTAELQTKAEFLAKISHEIRTPMNGVLGMTELLLGTPLSAKQRDYVQTIHSAGNELLTLINEILDISKLESGQIELDEVQFDLNALIEDCLDIFRVKAEQQRIELISFTQPQVPRVIGGDPTRLRQVVLSLLDNAFKQTEEGEILLVVALDDQGETPRLRIAVQDSGHPFDAKEREALLTAELHSGDFLSASKLGSHLGLIIARQLVRLMGGEFGIQSGSSQGTTLSLTLPLDPQQLENPTADLDGPLQGARLLVVDDNETCRKVLVQQCSGWGLNVSAVSSGKEALAQLRTKAHLREYFDVVLLDQDMPGMTGMQLAAKIKEDPNLNHDILLIMLTGISNAPSKIIARNAGIKRILAKPVAGYTLKATLADELAQRGVSGVTNYLQPAKEAQAPSLPSDFRILVAEDNSISTKVIRGMLNKLNLQPDTASNGQEALSAMKATQYDLVLMDCEMPVLDGFSATEQLRAWEAHEQRPHTPVVALTAHILSEHKERARLVGMDGHMAKPVELSQLRELIAYWVGERDRRRQGDALPS
# Legend:
# Assay in all cases: glycan array binding signal (z-score within array); higher = stronger binding
# Conditions in all cases: glycan notation: IUPAC condensed, linker removed
# Fuc(a1-2)Gal = target: Fuc(a1-2)Gal
# Outline: (§1)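 Columns mapping to the same glycan were averaged after glycan names were converted to IUPAC-condensed notation. The data come from 3228 arrays in the Consortium for Functional Glycomics database, limited to those with an available protein sequence. Binding is reported as a within-array Z-score averaged across arrays of one protein sequence and across linkers.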
# [1] = target: Fuc(a1-2)Gal(b1-4)GlcNAc(b1-3)[Fuc(a1-2)Gal(b1-4)GlcNAc(b1-6)]GalNAc
# Outline: as §1
# [2] = target: Fuc(a1-2)Gal(b1-4)[Fuc(a1-3)]GlcNAc(b1-3)GalNAc
# Outline: as §1
# [3] = target: Fuc(a1-2)[Gal(a1-3)]Gal(b1-3)GlcNAc(b1-2)Man(a1-3)[Fuc(a1-2)[Gal(a1-3)]Gal(b1-3)GlcNAc(b1-2)Man(a1-6)]Man(b1-4)GlcNAc(b1-4)[Fuc(a1-6)]GlcNAc
# Outline: as §1
# [4] = target: Fuc(a1-2)[GalNAc(a1-3)]Gal(b1-3)GalNAc(a1-3)[Fuc(a1-2)]Gal(b1-4)GlcNAc
# Outline: as §1
# [5] = target: Fuc(a1-3)[Gal(b1-4)]GlcNAc(b1-4)Gal(b1-4)[Fuc(a1-3)]GlcNAc(b1-4)Gal(b1-4)[Fuc(a1-3)]GlcNAc
# Outline: as §1
# [6] = target: Gal(a1-4)Gal(b1-3)GlcNAc(b1-2)Man(a1-3)[Gal(a1-4)Gal(b1-3)GlcNAc(b1-2)Man(a1-6)]Man(b1-4)GlcNAc(b1-4)GlcNAc
# Outline: as §1
# Gal(a1-4)Gal(b1-4)Glc = target: Gal(a1-4)Gal(b1-4)Glc
# Outline: as §1
# [7] = target: Gal(a1-4)Gal(b1-4)GlcNAc(b1-2)Man(a1-3)[Gal(a1-4)Gal(b1-4)GlcNAc(b1-2)Man(a1-6)]Man(b1-4)GlcNAc(b1-4)GlcNAc
# Outline: as §1
# [8] = target: Gal(b1-3)[Fuc(a1-4)]GlcNAc(b1-2)Man(a1-3)[Gal(b1-3)[Fuc(a1-4)]GlcNAc(b1-2)Man(a1-6)]Man(b1-4)GlcNAc(b1-4)[Fuc(a1-6)]GlcNAc
# Outline: as §1
# [9] = target: Gal(b1-3)[Fuc(a1-4)]GlcNAc(b1-3)Gal(b1-4)GlcNAc
# Outline: as §1
# Gal(b1-4)Gal = target: Gal(b1-4)Gal
# Outline: as §1
# [10] = target: Gal(b1-4)GlcNAc(b1-2)[Gal(b1-4)GlcNAc(b1-4)]Man(a1-3)[Gal(b1-4)GlcNAc(b1-2)[Gal(b1-4)GlcNAc(b1-6)]Man(a1-6)]Man(b1-4)GlcNAc(b1-4)GlcNAc
# Outline: as §1
# [11] = target: Gal(b1-4)GlcNAc(b1-3)[Gal(b1-4)GlcNAc(b1-6)]Gal(b1-4)GlcNAc
# Outline: as §1
# [12] = target: GalNAc(a1-3)Fuc(a1-2)Gal(b1-4)GlcNAc(b1-3)[GalNAc(a1-3)Fuc(a1-2)Gal(b1-4)GlcNAc(b1-6)]GalNAc
# Outline: as §1
# GalNAc(a1-3)GalNAc = target: GalNAc(a1-3)GalNAc
# Outline: as §1
# GalNAc(b1-3)Gal = target: GalNAc(b1-3)Gal
# Outline: as §1
# [13] = target: Glc(a1-4)Glc(a1-4)Glc(a1-4)Glc
# Outline: as §1
# [14] = target: Glc(a1-6)Glc(a1-6)Glc(a1-6)Glc
# Outline: as §1
# [15] = target: GlcNAc(a1-4)Gal(b1-4)GlcNAc(b1-3)Gal(b1-4)Glc
# Outline: as §1
# [16] = target: GlcNAc(a1-4)Gal(b1-4)GlcNAc(b1-3)Gal(b1-4)GlcNAc
# Outline: as §1
# [17] = target: GlcNAc(a1-4)Gal(b1-4)GlcNAc(b1-3)Gal(b1-4)[Fuc(a1-3)]GlcNAc(b1-3)Gal(b1-4)[Fuc(a1-3)]GlcNAc
# Outline: as §1
# [18] = target: GlcNAc(b1-2)Gal(b1-3)GalNAc
# Outline: as §1
# [19] = target: GlcNAc(b1-2)Man(a1-3)[GlcNAc(b1-2)Man(a1-6)]Man(b1-4)GlcNAc(b1-4)GlcNAc
# Outline: as §1
# [20] = target: GlcNAc(b1-2)[GlcNAc(b1-4)]Man(a1-3)[GlcNAc(b1-2)Man(a1-6)]Man(b1-4)GlcNAc(b1-4)GlcNAc
# Outline: as §1
# GlcNAc(b1-3)Gal(b1-4)Glc = target: GlcNAc(b1-3)Gal(b1-4)Glc
# Outline: as §1
# GlcNAc(b1-3)GalNAc = target: GlcNAc(b1-3)GalNAc
# Outline: as §1
# [21] = target: GlcNAc(b1-4)GlcNAc(b1-4)GlcNAc(b1-4)GlcNAc(b1-4)GlcNAc(b1-4)GlcNAc
# Outline: as §1
# Man(a1-2)Man(a1-3)Man = target: Man(a1-2)Man(a1-3)Man
# Outline: as §1
# [22] = target: Man(a1-2)Man(a1-3)[Man(a1-6)]Man(a1-6)[Man(a1-2)Man(a1-3)]Man(b1-4)GlcNAc(b1-4)GlcNAc
# Outline: as §1
binder,measurement,setting,value
B1,glycan array binding signal (z-score),Fuc(a1-2)Gal,1.84
same,glycan array binding signal (z-score),[1],0.163
same,glycan array binding signal (z-score),[2],1.16
same,glycan array binding signal (z-score),[3],2.79
same,glycan array binding signal (z-score),[4],0.731
same,glycan array binding signal (z-score),[5],-0.414
same,glycan array binding signal (z-score),[6],5.23
same,glycan array binding signal (z-score),Gal(a1-4)Gal(b1-4)Glc,-0.16
same,glycan array binding signal (z-score),[7],3.05
same,glycan array binding signal (z-score),[8],-0.397
same,glycan array binding signal (z-score),[9],0.071
same,glycan array binding signal (z-score),Gal(b1-4)Gal,3.18
same,glycan array binding signal (z-score),[10],0.39
same,glycan array binding signal (z-score),[11],-1.17
same,glycan array binding signal (z-score),[12],1.02
same,glycan array binding signal (z-score),GalNAc(a1-3)GalNAc,-0.917
same,glycan array binding signal (z-score),GalNAc(b1-3)Gal,-0.593
same,glycan array binding signal (z-score),[13],-0.095
same,glycan array binding signal (z-score),[14],-0.394
same,glycan array binding signal (z-score),[15],0.236
same,glycan array binding signal (z-score),[16],6.62
same,glycan array binding signal (z-score),[17],4.27
same,glycan array binding signal (z-score),[18],-0.622
same,glycan array binding signal (z-score),[19],0.152
same,glycan array binding signal (z-score),[20],-0.599
same,glycan array binding signal (z-score),GlcNAc(b1-3)Gal(b1-4)Glc,2.75
same,glycan array binding signal (z-score),GlcNAc(b1-3)GalNAc,-0.143
same,glycan array binding signal (z-score),[21],0.22
same,glycan array binding signal (z-score),Man(a1-2)Man(a1-3)Man,-1.17
same,glycan array binding signal (z-score),[22],0.409
